26 molecules from PMC6792352, “Limited Chemical Structural Diversity Found to Modulate Thyroid Hormone Receptor in the Tox21 Chemical Library” (Environmental Health Perspectives, 2019) can be followed below.

The AC50 is the concentration giving half of the maximal activity seen.

Each structure is given as a SMILES string. Structures can show the parent of a compound that is named as a salt.

This experiment deals with thyroid hormone receptor (endogenous TRα and TRβ). On the set-up: species or system GH3-TRE-Luc (rat pituitary); GH3-TRE-Luc luciferase reporter, antagonist mode against 1 nM T3, loss of signal, qHTS. Conditions: read-out: Average AC50 (uM) GH3-TRE-Antag, antagonist mode, 1 nM T3, no GH3 cytotoxicity hit.
Turning to `CCN(CC)CCNC(C(=O)OCCC(C)C)c1ccccc1` (centres unmarked) [Camylofin], the AC50 is over 50 µM. With `Nc1cc(Cl)c(N)c(Cl)c1` [2,6-Dichloro-1,4-benzenediamine] the figure was 78 µM; with `C/C(=C\c1csc(C)n1)[C@@H]1C[C@@H]2O[C@]2(C)CCC[C@H](C)[C@H](O)[C@@H](C)C(=O)C(C)(C)[C@@H](O)CC(=O)O1` [Epothilone B], 0.0109 µM.

Consider `c1ccc(-c2nc[nH]c2-c2ccccc2)cc1` [4,5-Diphenylimidazole], for which the AC50 was 24.1 µM. With `C=C1C[C@H]2[C@@H]3C=C(C)C4=CC(=O)CC[C@]4(C)[C@H]3CC[C@]2(C)[C@@]1(OC(C)=O)C(C)=O` [Melengestrol acetate] the figure was 26.6 µM.

In the case of `CCCCCC(C=O)=Cc1ccccc1` [Pentylcinnamaldehyde], the AC50 is over 50 µM. The result for `CN1CCC(OC(c2ccccc2)c2ccccc2)CC1` [Diphenylpyraline hydrochloride] reads 9 µM.

On to `N#CC(c1ccc(Cl)cc1)c1c(Cl)cc(-n2ncc(=O)[nH]c2=O)cc1Cl` (centres unmarked) [Diclazuril], for which the AC50 came to 4.7 µM. With `Cc1ccc(/C=N/n2c(-c3ccccc3)csc2=S)cc1` [Fezatione] the figure was 20.5 µM.

For `COc1ccc(C(=O)c2ccc(O)cc2)c(OC)c1` [(2,4-dimethoxyphenyl)(4-hydroxyphenyl)methanone], the AC50 was determined as 54.9 µM.

`N#Cc1cc(Br)c(O)c(Br)c1` [Bromoxynil]: the AC50 stood at 69.3 µM. `O=c1oc2c(O)c(O)cc3c(=O)oc4c(O)c(O)cc1c4c23` [Ellagic acid]: the AC50 was 12.9 µM. With `CC(C)=CCC/C(C)=C/C=C/C(C)=C/C=C/C(C)=C/C=C/C=C(C)/C=C/C=C(C)/C=C/C=C(\C)CCC=C(C)C` [Lycopene] the figure was 31.7 µM; with `CC(C)[C@H](C(=O)O[C@H](C#N)c1cccc(Oc2ccccc2)c1)c1ccc(Cl)cc1` [Esfenvalerate], 48 µM; with `O=C1/C(=C/c2cccs2)CCC/C1=C\c1cccs1` [Tenylidone], 46.5 µM. For the molecule `OCCN(CCO)c1nc(N2CCCCC2)c2nc(N(CCO)CCO)nc(N3CCCCC3)c2n1` [Dipyridamole], the half-maximal activity concentration (AC50) was determined as 24.3 µM. The result for `O=C1CCN(c2ccccc2)N1` [3-Pyrazolidinone,1-phenyl-] reads over 90 µM; that for `CC(C)C[C@H](NC(=O)OCC1c2ccccc2-c2ccccc21)C(=O)O` [N-(9-Fluorenylmethoxycarbonyl)-L-leucine], over 90 µM; that for `C=CCOC(Cn1ccnc1)c1ccc(Cl)cc1Cl` (centres unmarked) [Imazalil sulfate], 28.4 µM. The result for `c1ccc2c(c1)Oc1ccccc1S2` [Phenoxathiin] reads over 90 µM; that for `CCCCCCCCCCCCCC(=O)OCC(O)CO` (centres unmarked) [Tetradecanoic acid, 2,3-dihydroxypropyl ester], 61.9 µM.

Consider `Cc1cccc(Nc2ccccc2)c1` [3-Methyl-N-phenylaniline], for which the AC50 amounted to 45 µM. In the case of `CC1=C2[C@H](/C=C(\C)C(=O)O)CC[C@@H](C)[C@H]2CC1` [Valerenic acid], the AC50 amounted to 57.5 µM. With `CN1CCCN=C1COC(=O)C(O)(c1ccccc1)C1CCCCC1` (centres unmarked) [Oxyphencyclimine hydrochloride] the figure was 43.3 µM; with `CCCCCCCCCCCCSC#N` [Lauryl thiocyanate], 42.6 µM. Consider `O=C(O)Cc1ccccc1Nc1c(Cl)cccc1Cl` [Diclofenac sodium], for which the AC50 is over 50 µM.
